Sampled rows, rich in hits. Any-hit rate of the full collection: about 9%.
HttQ103 aggreg: reduces HttQ103-GFP aggregates in PC12 cells; PC12 HttQ103-GFP aggregates, Acumen cytometry, 40 h; Potency, µM (highest dose often 46.1 µM), for inactives: top-dose activity change, negative = inhibition, usual class: inhibitors; actives 1.1% (n = 220,000); AID 1688; further: on the % scale 0 is the no-effect control and ±100 the full control effect; nearly all actives have a fitted effect of over 60% in size
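Aggregates are detected as GFP objects 1–25 µm with signal 6 STDEV over background in lysates of induced PC12 cells. These carry Huntingtin exon 1 with 103 glutamines fused to GFP under an ecdysone promoter; compounds titrated.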
HTT cytoprotect: cytoprotection in Huntington HTT-Q103 PC12 cell model; PC12 HTT-Q103 induced, cytoprotection, ATP luminescence, 40 h; Potency, µM (highest dose often 56.4 µM), inactives show cytoprotection (ATP increase), actives largely listed as activators; actives 0.14% (n = 230,000); AID 1471; further: % of control where 0% means no effect; nearly all actives have a fitted effect of over 45% in size
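PC12 cells with ecdysone-inducible HTT exon 1 Q103-GFP, induced with 100 nM tebufenozide and co-treated with library compounds in a dose series (1536-well, 1500 cells/well). Cytoprotection read as ATP content by ATPlite luminescence.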
HPGD inh: HPGD (human) dehydrogenase inhibition. purified HPGD, NADH fluorescence kinetic, PGE2 substrate. actives 4.3% (n = 150,000). P15428. Potency, µM, for inactives: at the highest dose activity change, negative = inhibition, usual class: inhibitors; active means well fitted inhibition curve with a large enough effect, not every such curve was filed as active; inconclusive means small, poorly fitted or top-dose-only effect, or another doubt; inactive means no such curve, though single readings can be large or run the other way; further: on the % scale 0 is the no-effect control and ±100 the full control effect
Target sequence (P15428 whole entry, looked up): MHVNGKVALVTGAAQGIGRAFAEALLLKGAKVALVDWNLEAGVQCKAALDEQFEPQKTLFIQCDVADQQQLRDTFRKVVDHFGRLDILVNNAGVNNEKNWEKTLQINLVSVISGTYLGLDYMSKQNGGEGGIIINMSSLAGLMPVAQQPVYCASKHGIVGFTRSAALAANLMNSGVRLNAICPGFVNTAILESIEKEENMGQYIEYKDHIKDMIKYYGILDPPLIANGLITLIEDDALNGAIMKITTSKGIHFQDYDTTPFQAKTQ
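NADH formation kinetics: reaction with 30 uM PGE2 and 1 mM NAD+ (final), 20 nM enzyme, Tris-HCl pH 8 with Tween 20, after 15 min compound preincubation at room temperature. Fluorescence change, last versus first of five reads.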
ALDH1A1 block: blocks purified human ALDH1A1 activity; P00352; Purified ALDH1A1, NADH fluorescence, propionaldehyde substrate; Potency, µM (titrated, usually from 75.3 µM), for the others: at the top dose activity, negative = inhibition, hits mostly inhibitors; actives 7.3% (n = 220,000); AID 1030; active means well fitted inhibition curve with a large enough effect, not every such curve was filed as active; inconclusive means small, poorly fitted or top-dose-only effect, or another doubt; inactive means no such curve, though single readings can be large or run the other way;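 further: plate controls were no enzyme wells and a reference inhibitor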
Target sequence (P00352 whole entry, looked up): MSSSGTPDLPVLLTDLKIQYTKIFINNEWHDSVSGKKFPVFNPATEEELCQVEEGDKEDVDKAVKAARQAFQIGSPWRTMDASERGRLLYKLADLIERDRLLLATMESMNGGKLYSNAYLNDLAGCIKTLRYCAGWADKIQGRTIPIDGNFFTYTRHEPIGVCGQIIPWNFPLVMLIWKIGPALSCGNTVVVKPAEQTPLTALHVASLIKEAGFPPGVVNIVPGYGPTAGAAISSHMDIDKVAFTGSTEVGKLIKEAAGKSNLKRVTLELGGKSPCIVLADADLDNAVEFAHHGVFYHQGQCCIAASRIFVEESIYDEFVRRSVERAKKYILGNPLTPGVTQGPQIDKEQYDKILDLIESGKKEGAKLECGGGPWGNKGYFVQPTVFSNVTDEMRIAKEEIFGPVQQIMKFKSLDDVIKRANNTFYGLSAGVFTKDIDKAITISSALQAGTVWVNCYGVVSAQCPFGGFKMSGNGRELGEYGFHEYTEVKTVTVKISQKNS
Luc counter: counter-screen: inhibitors of Kinase-Glo firefly luciferase. Kinase-Glo luciferase, ATP luminescence, 8 min. Q27757. Potency, µM (highest dose often 38.3 µM), without a hit: at the top dose activity change, negative = inhibition, usual class: inhibitors. AID 1379. actives 0.28% (n = 200,000); further: on the % scale 0 is the no-effect control and ±100 the full control effect; nearly all actives have a fitted effect of over 60% in size
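Luminescence was the read-out, taken after 8-minute incubation at ambient temperature. Luciferase turned over luciferin with 10 uM ATP in imidazole pH 7.2 buffer containing KCl, MgCl2, Tween 20 and BSA.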
Lamin A splicing: changes lamin A minigene splicing in HeLa cells; HeLa LMNA splicing GFP/RFP minigene ratio, 48 h; Potency, µM (doses to about 46.1 µM), inactives show at the top dose ratio change, negative = inhibition, actives largely listed as inhibitors; actives 0.01% (n = 200,000); AID 1487; active means well fitted inhibition curve with a large enough effect in the signal ratio, with a control signal flat, not every such curve was filed as active; inconclusive means small, poorly fitted or top-dose-only effect, or effect the other way, or a change in a side signal; the % refers to the signal ratio; further: on the % scale 0 is the no-effect control and ±100 the full control effect
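S3 HeLa stable clones carrying a lamin A-EGFP splicing minigene plus DsRed2 were seeded at 600 cells/well in Opti-MEM with 2% FBS, pin-dosed and incubated 48 h at 37°C. Acumen cytometry (488 nm) gave the GFP/RFP total-intensity ratio.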
Starred values were filed as active, the others as inactive; ? = inconclusive; nt = not tested or not shown; [ ] = remark or other dose. Unless noted, the call rests on the fitted dose curve; in most records, active means well fitted curve in the direction sought with a large enough effect; inconclusive means small, poorly fitted or top-dose-only effect, or another doubt; inactive means no such curve, though single readings can be large; an effect the other way counts as inactive or inconclusive. Potency means the concentration at half of the fitted maximal effect.

SMILES | HttQ103 aggreg | HTT cytoprotect | HPGD inh | ALDH1A1 block | Luc counter | Lamin A splicing
O=C(O)c1cnc(-c2ccccc2)nc1Sc1ccccc1Cl | 8% | -10% | 14µM* | 3% | 3% | 4%
O=C(Nc1ccc(O)cc1)c1ccc2c(c1)C(=O)N(Cc1ccco1)C2=O | 28% | 14%[10 µM] | -9% | 14µM* | -1% | 2%
OC(c1ccc(OCc2ccccc2)cc1)c1nnc(-c2ccccc2)o1 (configuration not stated) | ? | -8% | 20µM* | -2% | 20% | ?
O=C(Cc1ccccc1)Nc1cccc(N2CCCC2)c1 | 16% | -20%[0.074 µM] | ? | 14µM* | 5% | -13%
COc1cc(CNc2ccc(N3CCN(C(C)=O)CC3)cc2)ccc1OCc1ccccc1 | 3%[9.22 µM] | 3%[10 µM] | nt | 18µM* | -2% | 15%[46 µM]
O=C(/C=C/c1cccc([N+](=O)[O-])c1)Nc1ccccn1 | 24% | -18% | nt | 21% | -1% | 13%[9.22 µM]
Fc1ccc(-c2nnc(CN3CCN(c4ncc(C(F)(F)F)cc4Cl)CC3)o2)cc1 | 13µM* | -18%[0.074 µM] | -23% | ? | -2% | ?
CCN(CC)c1ccc(NC(=O)COC(=O)c2cccs2)cc1 | 10% | -45% | -11% | -10% | -9% | 7%
CCOC(=O)Cn1c(=O)c2c(nc(N3CCOCC3)n2C)n(C)c1=O | ? | 10% | -7% | 1% | -2% | 0%
COc1cc(OC)c(C(=O)CCC(=O)O)cc1OC | 0% | 1%[10 µM] | -14% | 2% | -1% | -6%
OCC1(Cc2cccc(Cl)c2)CCCN(Cc2cn[nH]c2C2CCCCC2)C1 (configuration not stated) | -11%[9.22 µM] | 8%[10 µM] | nt | -1% | -4% | nt
CCOc1ccccc1NC(=O)CN(C)S(=O)(=O)c1ccc(OC)c(C)c1 | -16% | -9%[10 µM] | 16µM* | ? | 1% | -5%
CC(=O)OC1CC(OC(C)=O)[C@]2(C)C(CC(OC(C)=O)[C@]3(C)C2CC[C@@]2(C)C(c4ccoc4)OC(=O)C4O[C@]432)C1(C)C (some centres not stated) | nt | -34% | 7% | 0% | -2% | nt
Oc1c(N=Nc2ccccn2)ccc2ccccc12 | 3.2µM* | -71% | -14% | 0% | 11µM* | ?
O=C(O)CSc1nnc(-c2ccccc2)o1 | 8% | -5%[10 µM] | -3% | -4% | -8% | 7%
O=C(O)/C=C/C(=O)Nc1ccc(OC(F)(F)Cl)cc1 | 7% | -48% | nt | 25µM* | 1% | ?
Fc1ccc(N2CCN(Cc3nnc(-c4ccccc4)o3)CC2)cc1 | 25% | 14%[10 µM] | -15% | 9% | -1% | ?
C/C(Cn1cnc([N+](=O)[O-])n1)=N\NC(=O)c1cccnc1 | -3% | 3%[10 µM] | -6% | 4% | 4% | 4%
O=C(CSc1nnc(-c2c[nH]c3ccccc23)o1)N1c2ccccc2CCc2ccccc21 | ? | -6% | -21% | 3.5µM* | 2% | ?
COC(=O)c1[nH]c2ccc(C)cc2c1NC(=O)CN1CCN(c2ccc(F)cc2)CC1 | -27% | 1.6µM* | ? | ? | -4% | ?
Cc1ccc(Cc2cnc(NC(=O)/C(C#N)=C/c3ccc(-c4ccccc4[N+](=O)[O-])o3)s2)cc1 | 19% | -17% | -20% | 4% | -1% | 5%
O=C1OCC/C1=C\c1ccccc1O | -3% | -3% | -20% | -3% | -3% | 26%
CC(=O)c1cccc(NC(=O)C2CC(=O)N(c3cccc(C)c3C)C2)c1 (configuration not stated) | -2% | 6% | -2% | 5µM* | -2% | 4%
O=C1CCCc2c1cc(C(=O)O)c(=O)n2-c1ccccc1 | 17%[9.22 µM] | 8%[10 µM] | nt | 1% | 0% | ?
CN(C)S(=O)(=O)c1ccc2c(c1)c(=O)c(C(=O)NCCCN1CCCCCC1)cn2C | -8% | 4%[10 µM] | -16% | 15µM* | 3% | -15%
SMILES | HttQ103 aggreg | HTT cytoprotect | HPGD inh | ALDH1A1 block | Luc counter | Lamin A splicing
CCc1ccc(C(C)NC(=O)/C(C#N)=C\c2cn[nH]c2-c2ccccc2)cc1 (configuration not stated) | -28% | -18% | -13% | ? | 1% | ?
CC(=O)c1cccc(NC(=O)c2nc(-c3ccc(C)cc3)n3c2CCCCC3)c1 | nt | nt | nt | nt | nt | 6%[46 µM]
CN(C)S(=O)(=O)c1ccc2c(c1)nnn2CCNC(=O)Nc1ccc(Cl)cc1 | nt | nt | nt | nt | nt | 2%[46 µM]
Cc1ccc(S(=O)(=O)N/N=C/c2cc([N+](=O)[O-])ccc2O)cc1[N+](=O)[O-] | 13% | 10%[10 µM] | nt | 13µM* | -1% | ?
Cc1ccc(C2CC(c3cccs3)=NN2C(=O)CSC2=NN3CCCC(=O)N=C3S2)cc1 (configuration not stated) | 5% | -9%[10 µM] | -27% | 28µM* | 2% | ?
CCC1C/C(=C\c2cccnc2)C(=O)/C(=C/c2cccnc2)C1 (configuration not stated) | 22µM* | -37%[10 µM] | -25% | ? | -4% | ?
CCc1ccc(C2=NN(CCC(=O)NC(C)CCc3ccccc3)C(=O)CC2)cc1 (configuration not stated) | -23% | -44% | nt | -11% | -2% | nt
CCOC(=O)C(Cc1ccc(OC)c([N+](=O)[O-])c1)NC(=O)CCC(=O)Nc1ccc(C)cc1 (configuration not stated) | -26%[9.22 µM] | -4%[10 µM] | nt | 14µM* | -1% | 2%[46 µM]
Cc1nc(NCc2ccco2)c(C#N)c2c1COC(C)(C)C2 | 3% | -14% | ? | -5% | 2% | 21%
CC(C)CC(=O)Nc1ncc([N+](=O)[O-])s1 | -31%[9.22 µM] | 29%[10 µM] | nt | nt | nt | nt
O=C(COc1ccccc1)NNc1c2ccccc2nc2ccccc12 | -1% | -72%[10 µM] | -16% | ? | 1% | ?
COc1ccc2nc(NC(=O)CSc3ccccc3)sc2c1 | 2%[9.22 µM] | -21% | -29% | 28µM* | 3% | ?
COc1c(O)c(O)c2oc(-c3ccccc3)cc(=O)c2c1OC | 11%[9.22 µM] | 24%[10 µM] | nt | ? | nt | nt
COC(=O)C1=NN(c2ccc(C)cc2)C2C(=O)N(c3ccccc3OC)C(=O)C12 (configuration not stated) | 8%[9.22 µM] | 1%[10 µM] | nt | nt | nt | nt
Clc1ccccc1Cn1nnc2c(N3CCOCC3)nc(C3CC3)nc21 | -24% | -7% | -14% | 20µM* | 0% | 1%
N#Cc1nc(COc2cccc(Cl)c2)oc1NCc1ccncc1 | -22% | -13% | -21% | -8% | 3% | ?
CCn1c(-c2cc(-c3cc(C)ccc3C)nc3ccccc23)n[nH]c1=S | 5% | nt | -27% | ? | 1% | 5%
COc1cc(C(C)=O)ccc1Oc1ncnc2c1cnn2-c1ccccc1 | 8% | 26%[10 µM] | -26% | 7% | 0% | -8%
CC12C=C(/C=C/CCc3ccco3)C(C)(C1)C(CCc1ccco1)CC2=O (configuration not stated) | nt | 1%[10 µM] | nt | 4µM* | nt | nt
COc1ccc(OC)c(C(=O)CSc2nnc(Cc3cccs3)n2C)c1 | -19%[9.22 µM] | -4% | -21% | 22µM* | 1% | 10%
